This note sets out measurements from the supplement of paper PMC3898565.

For orientation: cell viability means a read-out of living cells in per cent, often relative to untreated cells.

± gives the uncertainty stated by the source.
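Further: viable cell number estimated from Alamar Blue fluorescence read at 560/90, part of a single-dose primary screen of an FDA-approved drug library.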

The test system of the assay is U87. Put plainly: cell viability relative to vehicle control; higher = less growth inhibition (less active). To be noted: 10 µM; 72 h.
Take `CN1CCN(c2c(F)cc3c(=O)c(C(=O)O)cn4c3c2SCC4)CC1`: the cell viability was 99.9 ± 1.7%.
`COc1ccc(CN2CCN(C(c3ccc(F)cc3)c3ccc(F)cc3)CC2)c(OC)c1OC`: the cell viability came out at 69.3 ± 8.6%.
For `Oc1ccc(C2CNCCc3c2cc(O)c(O)c3Cl)cc1` (centres undefined), the cell viability was 103 ± 2.8%.
To `CCN(CC)CC(=O)Nc1c(C)cccc1C` belongs 94.8 ± 2.8%; to `Cc1sc(N)c(C(=O)c2cccc(C(F)(F)F)c2)c1C`, 109 ± 1.8%; to `CCS(=O)(=O)CCn1c([N+](=O)[O-])cnc1C`, 101 ± 1.7%.
Turning to `CC[C@H]1OC(=O)[C@H](C)C(=O)[C@H](C)[C@@H](O[C@@H]2O[C@H](C)C[C@H](N(C)C)[C@H]2O)[C@](C)(OC)C[C@@H](C)C(=O)[C@H](C)[C@H]2N(CCCCn3cnc(-c4cccnc4)c3)C(=O)O[C@]12C`, the cell viability turned out to be 103.4 ± 0.35%.
Under `Nc1nc2ccc(OC(F)(F)F)cc2s1` [Riluzole] stands 98.1 ± 1.5%; under `CC(c1cc2ccccc2s1)N(O)C(N)=O` (centres undefined), 104.1 ± 1%; under `O=C(c1ccccc1)c1ccc2n1CCC2C(=O)O` (centres undefined) [Ketorolac Tromethamine], 101.2 ± 0.98%.
Turning to `C=CC1=C(C(=O)O)N2C(=O)[C@@H](NC(=O)/C(=N\OCC(=O)O)c3csc(N)n3)[C@H]2SC1`, the cell viability stood at 103.9 ± 0.8%.
With `CC(C)[C@H](N)C(=O)OCCOCn1cnc2c(=O)nc(N)[nH]c21`, the cell viability was 103 ± 1.8%.
To `CO[C@H]1/C=C/O[C@@]2(C)Oc3c(C)c(O)c4c(O)c(c(/C=N/N5CCN(C6CCCC6)CC5)c(O)c4c3C2=O)NC(=O)/C(C)=C\C=C\[C@H](C)[C@H](O)[C@@H](C)[C@@H](O)[C@@H](C)[C@H](OC(C)=O)[C@@H]1C` belongs 93.7 ± 1.3%; to `COC(=O)C1=C(C)NC(C)=C(C(=O)OCC(C)C)C1c1ccccc1[N+](=O)[O-]` (centres undefined) [Nisoldipine], 48.4 ± 5%.
To `Cc1cccc(C)c1NC(=O)C(C)N` (centres undefined) belongs 104 ± 2.3%; to `C[C@H]1COc2c(N3CCN(C)CC3)c(F)cc3c(=O)c(C(=O)O)cn1c23`, 102.8 ± 0.96%.
To `CN(C)CCC[C@@]1(c2ccc(F)cc2)OCc2cc(C#N)ccc21` belongs 103 ± 1.9%; to `CCOC(=O)O[C@]1(C(=O)OCCl)CC[C@H]2[C@@H]3CCC4=CC(=O)C=C[C@]4(C)[C@H]3[C@@H](O)C[C@@]21C`, 104 ± 1.4%; to `CNS(=O)(=O)Cc1ccc2[nH]cc(CCN(C)C)c2c1`, 101 ± 1.5%.
Turning to `N[C@@H](C(=O)N[C@@H]1C(=O)N2C(C(=O)O)=C(CSc3cn[nH]n3)CS[C@H]12)c1ccc(O)cc1`, the cell viability amounted to 105 ± 2.1%.
`CN(C)CCCSc1ccccc1NC(=O)/C=C/c1ccccc1` [Cinanserin]: the cell viability came out at 103.3 ± 0.66%.
To `O=C1Nc2ccc(Cl)cc2[C@@](C#CC2CC2)(C(F)(F)F)O1` belongs 107 ± 1.1%; to `Nc1nc2ccc(Cl)cc2c2nc(-c3ccco3)nn12`, 93.4 ± 5.3%; to `Cc1cccc(Nc2ccncc2S(=O)(=O)NC(=O)NC(C)C)c1`, 124 ± 2.1%.
To `C[C@H]1C[C@H]2[C@@H]3CCC4=CC(=O)C=C[C@]4(C)[C@@]3(Cl)[C@@H](O)C[C@]2(C)[C@@]1(O)C(=O)CO` [Beclomethasone] belongs 106 ± 1.5%; to `CC(=O)O[C@@]12CO[C@@H]1C[C@H](O)[C@@]1(C)C(=O)[C@H](O)C3=C(C)[C@@H](OC(=O)[C@H](O)[C@@H](NC(=O)OC(C)(C)C)c4ccccc4)C[C@@](O)([C@@H](OC(=O)c4ccccc4)[C@H]21)C3(C)C`, 45.2 ± 1.5%.
To `CCCCCCNC(=O)n1cc(F)c(=O)[nH]c1=O` belongs 55.1 ± 2.6%; to `CCCCC(=O)N(Cc1ccc(-c2ccccc2-c2nnn[nH]2)cc1)[C@H](C(=O)O)C(C)C`, 108 ± 3%.
Turning to `CN1CCCC(n2nc(Cc3ccc(Cl)cc3)c3ccccc3c2=O)CC1` (centres undefined), the cell viability amounted to 99 ± 2.2%.
Under `CN(C)CCCC1(c2ccc(F)cc2)OCc2cc(C#N)ccc21` (centres undefined) [Citalopram] stands 102 ± 1.4%; under `O=C(O)COCCN1CCN([C@H](c2ccccc2)c2ccc(Cl)cc2)CC1`, 101.2 ± 0.57%; under `O=c1[nH]c(=O)n(C2CCCO2)cc1F` (centres undefined), 96.728 ± 0.044%.
Consider `CCOc1cc(N)c(Cl)cc1C(=O)NCC1CN(Cc2ccc(F)cc2)CCO1` (centres undefined), for which the cell viability turned out to be 108 ± 1.4%.
As for `NC(N)=NC(=O)c1nc(Cl)c(N)nc1N`, the cell viability amounted to 93.54 ± 0.1%.
Take `CC(C)NCC(O)COc1ccc(COCCOC(C)C)cc1` (centres undefined): the cell viability was determined as 104 ± 2.4%.
Take `O=C(O)/C=C/c1ccc(Cn2ccnc2)cc1` [ozagrel]: the cell viability is 104 ± 1.2%.
`COc1ccc(C2CNC(=O)C2)cc1OC1CCCC1` (centres undefined): the cell viability came out at 99.3 ± 1.2%.
Under `CCC(=O)O[C@]1(C(=O)SCF)[C@H](C)C[C@H]2[C@@H]3C[C@H](F)C4=CC(=O)C=C[C@]4(C)[C@@]3(F)[C@@H](O)C[C@@]21C` stands 105 ± 2.2%; under `O=C(O[C@H]1[C@H](Oc2ccccc2COC(=O)C2(O)C=CCCC2=O)O[C@H](CO)[C@@H](O)[C@@H]1O)c1ccccc1` (some centres undefined), 104 ± 2.2%.
